Reference: PubChem BioAssay AID1159580 (chemical genetic matrix, 2015)
Where “and” joins values, the source holds several entries; their conditions need not be identical. Equal entries are not always repeated. The campaign covered roughly 5,500 compounds. About 2,000 (36%) were called active. Roughly 18% stayed inconclusive and do not appear here. Cut-off read from the data, not from the text of the source: active = normalized growth mostly below about 0.91 (no sharp cut-off); inconclusive = no clear call, values can overlap the other calls; inactive = mostly above about 0.92. This is one part of the list.

Test: chemical genetic growth profiling, strain panel (AID 1159580);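 note: tested at 20 µM; growth read once vehicle control cultures reached saturation at 30 °C; 1 = growth at the plate median or of vehicle wells; lower values mean less growth of the strain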
Settings: S. cerevisiae deletion strains, growth OD

Measured: normalized growth

O=C(Cn1ccnc1[N+](=O)[O-])NCCO
inactive: locus YAL013W, strain DEP1, active compounds read low 0.996 | locus YAL021C, strain ccr4, active compounds read low 1.02 | locus YAL026C, strain drs2, active compounds read low 1.02 | locus YAL030W, strain snc1, active compounds read low 1.01 | locus YBL061C, strain skt5, active compounds read low 1.03 | locus YBR009C, strain hhf1, active compounds read low 1.02 | locus YBR021W, strain FUR4, active compounds read low 1.03 | locus YBR023C, strain chs3, active compounds read low 1.02 | locus YBR171W, strain sec66, active compounds read low 1.04 | locus YBR229C, strain ROT2, active compounds read low 1.01 | locus YBR231C, strain swc5, active compounds read low 1 | locus YBR279W, strain paf1, active compounds read low 1 | locus YCL011C, strain gbp2, active compounds read low 1.01 | locus YCL016C, strain dcc1, active compounds read low 1.02 | locus YCL029C, strain bik1, active compounds read low 1.02 | locus YCL061C, strain MRC1, active compounds read low 1.01 | locus YCL069W, strain vba3, active compounds read low 1.01 | locus YCR088W, strain abp1, active compounds read low 1.01 | locus YDL005C, strain med2, active compounds read low 1.02 | locus YDL035C, strain GPR1, active compounds read low 1.02 | locus YDL040C, strain nat1, active compounds read low 1.01 | locus YDL074C, strain BRE1, active compounds read low 0.99 | locus YDL101C, strain DUN1, active compounds read low 1 | locus YDL134C, strain PPH21, active compounds read low 0.996 | locus YDL185W, strain tfp1, active compounds read low 0.999 | locus YDL192W, strain arf1, active compounds read low 1.01 | locus YDR001C, strain nth1, active compounds read low 1.01 | locus YDR069C, strain doa4, active compounds read low 1.02 | locus YDR101C, strain arx1, active compounds read low 1.01 | locus YDR137W, strain rgp1, active compounds read low 1.05 | locus YDR150W, strain NUM1, active compounds read low 0.998 | locus YDR159W, strain sac3, active compounds read low 1.02 | locus YDR162C, strain NBP2, active compounds read low 0.985 | locus YDR195W, strain ref2 1.02 | locus YDR297W, strain sur2, active compounds read low 1.01 | locus YDR318W, strain mcm21, active compounds read low 1.03 | locus YDR334W, strain swr1, active compounds read low 1.01 | locus YDR335W, strain msn5, active compounds read low 1.01 | locus YDR388W, active compounds read low 1.01 | locus YDR392W, strain spt3, active compounds read low 1.03 | locus YDR502C, strain sam2, active compounds read low 0.988 | locus YEL003W, strain gim4, active compounds read low 1 | locus YEL037C, strain rad23, active compounds read low 1.02 | locus YEL061C, strain CIN8 (second series), active compounds read low 1.01 | locus YEL061C, strain CIN8, active compounds read low 1 | locus YER015W, strain faa2, active compounds read low 1 | locus YER016W, strain bim1, active compounds read low 1.01 | locus YER110C, active compounds read low 1 | locus YER111C, strain swi4, active compounds read low 1.02 | locus YER155C, strain BEM2 (second series), active compounds read low 1.01 | locus YER155C, strain BEM2, active compounds read low 1 | locus YER167W, strain BCK2, active compounds read low 1.03 | locus YFR010W, strain ubp6, active compounds read low 1.02 | locus YGL078C, strain dbp3, active compounds read low 0.983 | locus YGL086W, strain mad1, active compounds read low 1.03 | locus YGL167C, strain pmr1, active compounds read low 1.02 | locus YGL173C, strain kem1, active compounds read low 1.01 | locus YGL227W, strain vid30, active compounds read low 1.01 | locus YGL240W, strain doc1, active compounds read low 1.02 | locus YGL248W, strain PDE1, active compounds read low 0.999 | locus YGL253W, strain hxk2, active compounds read low 0.982 | locus YGR078C, strain PAC10, active compounds read low 0.995 | locus YGR135W, strain pre9, active compounds read low 0.988 | locus YGR229C, strain SMI1, active compounds read low 0.999 | locus YGR252W, strain gcn5, active compounds read low 1.09 | locus YHR013C, strain ard1, active compounds read low 1.04 | locus YHR027C, strain rpn1, active compounds read low 1.01 | locus YHR030C, strain SLT2, active compounds read low 1.01 and 0.984 | locus YHR079C, strain IRE1 (second series), active compounds read low 1.01 | locus YHR079C, strain IRE1, active compounds read low 0.998 | locus YHR094C, strain hxt1, active compounds read low 1.01 | locus YHR129C, strain ARP1, active compounds read low 1.01 | locus YHR142W, strain chs7, active compounds read low 1.02 | locus YHR200W, strain rpn10, active compounds read low 1.01 | locus YIL066C, strain RNR3, active compounds read low 1.01 | locus YIL073C, strain SPO22, active compounds read low 1.04 | locus YIL125W, strain kgd1, active compounds read low 0.997 | locus YIR030C, strain dcg1, active compounds read low 1.01 | locus YJL092W, strain hpr5, active compounds read low 1.02 | locus YJL095W, strain BCK1 (second series), active compounds read low 1.01 | locus YJL095W, strain BCK1, active compounds read low 1.01 and 0.995 | locus YJL115W, strain asf1, active compounds read low 1.01 | locus YJL129C, strain trk1, active compounds read low 1.02 | locus YJL134W, strain LCB3, active compounds read low 1.01 | locus YJL154C, strain vps35, active compounds read low 1.02 | locus YJL166W, strain qcr8, active compounds read low 1.01 | locus YJL168C, strain set2, active compounds read low 1.01 | locus YJL187C, strain SWE1 (second series), active compounds read low 0.999 | locus YJL187C, strain SWE1, active compounds read low 1.01 | locus YJR043C, strain POL32, active compounds read low 1.04 | locus YJR066W, strain TOR1, active compounds read low 0.972
